Results published in PubChem BioAssay.

Each compound was assayed against Fibroblast growth factor 10 (Homo sapiens) (UniProt O15520) (assay: FGF10 binders on small-molecule microarrays, primary screen, biochemical, small-molecule microarray, 635 nm fluorescence (AID 1102)). Settings: FGF10 binding, fluorescence 635 nm, higher = more signal.
Fibroblast growth factor 10 (Homo sapiens), sequence (O15520 whole entry, looked up): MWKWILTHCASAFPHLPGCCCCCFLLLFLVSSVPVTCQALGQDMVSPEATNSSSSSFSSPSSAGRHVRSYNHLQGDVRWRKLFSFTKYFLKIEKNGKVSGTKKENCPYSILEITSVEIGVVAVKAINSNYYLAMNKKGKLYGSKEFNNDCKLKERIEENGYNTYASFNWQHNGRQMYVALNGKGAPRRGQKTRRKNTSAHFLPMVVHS

SMILES	composite z-score
[N-]=[N+]=Nc1ccccc1C[C@]1(C(=O)O)N=C(c2ccc(OCCCO)cc2)O[C@H]1c1ccccc1	0.143
CN1C(=O)[C@@]2(Cc3ccccc3)N=C(c3ccc(OCCCO)cc3)O[C@H]2c2ccccc21	1.3
NC(=O)[C@@H]1[C@H]2C(=O)O[C@H](c3ccccc3)[C@H](c3ccccc3)N2[C@H](c2ccc(OCCO)cc2)[C@@]12C(=O)Nc1ccc(C#CCCO)cc12	0.372
Cc1ccc(S[C@]2(C(=O)NC(C)C)CC(=O)N(Cc3ccccc3Cl)[C@@H]2c2ccc(CO)cc2)cc1	-0.465
CC(C)=CCCC(C)=CC(O)C1C=CC2C(=O)N(c3ccccc3)C(=O)C2N1Nc1ccccc1F (stereo not given)	0.85
COc1cc2c(cc1OC)CN(C(=O)[C@@H]1[C@H]3C(=O)O[C@H](c4ccccc4)[C@H](c4ccccc4)N3[C@H](c3ccc(O)cc3)[C@@]13C(=O)Nc1ccc(C#CCCO)cc13)CC2	1.19
COc1cc(NN2C(C(O)C3CCCCC3)C=CC3C(=O)N(C)C(=O)C32)cc(OC)c1OC (stereo not given)	0.144
CC(C)C(CO)N1C(=O)[C@@H]2[C@H]3C(=O)OCC=C[C@H]3OC23C=CCN(C(C)(C)C)C(=O)[C@@H]13 (stereo not given in full)	-1.07
COC(=O)[C@@]1(Cc2ccc(OC)cc2)[C@H]2c3cc(C(=O)N4CCCC4)n(Cc4ccc(S(C)(=O)=O)cc4)c3C[C@H]2CN1C(=O)c1ccccc1	0.508
CCCNC(=O)[C@@]1(Sc2ccc(C)cc2)CC(=O)N(C2CCCCC2)[C@@H]1c1ccc(CO)cc1I	0.382
CO[C@H]1O[C@H](CO)[C@@H](OC(=O)Nc2ccc(C#N)cc2)[C@@H]2OC(=O)[C@H](Cc3cccc(Br)c3)C/C=C/C[C@@H](Cc3cccc(Br)c3)C(=O)O[C@@H]12	0.788
COCCOC(=O)N1C(=O)[C@@]2(c3cc(C#CC4(O)CCCCCC4)ccc31)[C@H](C(=O)N1CCN(c3ncccn3)CC1)[C@H]1C(=O)O[C@H](c3ccccc3)[C@H](c3ccccc3)N1[C@@H]2c1ccccc1OCCO	0.864
CCCC=C(CCC)[C@@H](NC(=O)CCc1ccccc1)c1ccc(C(F)(F)F)cc1	0.527
CC(C)[C@H]1NC(=O)[C@@]23C(=O)N[C@@H](Cc4ccccc4)C2[C@H](C)[C@@]2(C)O[C@H]2C3/C=C/CCC/C=C/CNC(=O)[C@H](Cc2ccccc2)NC1=O (stereo not given in full)	0.106
CCCCNC(=O)c1ccc(C#C[Si](C(C)C)(C(C)C)C(C)C)c(OC(C)=O)c1	0.832
C=C(/C(=C/C[C@H](OC(=O)c1ccncc1)c1ccccc1OCCO)c1cnc2ccccc2c1)C(C)C	1.47
COc1cc(NN2C(C(O)c3cc(OC)c(OC)c(OC)c3)C=CC3C(=O)N(c4ccccc4)C(=O)C32)cc(OC)c1OC (stereo not given)	1.26
COC(=O)[C@@]1(Cc2ccccc2)[C@H]2c3cc(C(=O)N4CCCC4)n(CCSCCO)c3C[C@H]2CN1C(=O)c1ccccc1	0.283

SMILES	composite z-score
COCCOC(=O)N1C(=O)[C@@]2(c3cc(C#Cc4ccc(OC)cc4)ccc31)[C@H](c1ccc(OCCO)cc1)N1[C@H](c3ccccc3)[C@H](c3ccccc3)OC(=O)[C@H]1[C@@H]2C(=O)Nc1nc2ccccc2s1	1.06
COCCOC(=O)N1C(=O)[C@@]2(c3cc(C#CCC(C(=O)OC)C(=O)OC)ccc31)[C@H](c1ccc(O)cc1)N1[C@H](c3ccccc3)[C@H](c3ccccc3)OC(=O)[C@H]1[C@@H]2C(=O)NC[C@H](O)c1ccccc1	0.681
CCCCCCCCCCC(O)C1C=CC2C(=O)N(c3ccccc3)C(=O)C2N1Nc1ccccc1F (stereo not given)	-0.387
COc1ccc(C(O)C2C=CC3C(=O)N(c4ccccc4)C(=O)C3N2Nc2ccc(C(C)C)cc2)c2ccccc12 (stereo not given)	0.839
O=C1C2C=CC(C(O)c3cc(C(F)(F)F)cc(C(F)(F)F)c3)N(Nc3ccccc3F)C2C(=O)N1c1ccccc1 (stereo not given)	0.223
C=C(CCCC)C(=O)CC[C@@H](OC(=O)c1cccnc1)c1ccc(OCCO)cc1	1.67
C=C(/C(=C/C[C@@H](OC(=O)c1ccncc1)c1cccc(OCCO)c1)c1cnc2ccccc2c1)C(C)C	1.5
CC(C)CNC(=O)[C@@]1(c2ccc([N+](=O)[O-])cc2)CC(=O)N(C2CCCCC2)[C@@H]1c1ccc(CO)cc1	0.735
C[C@]1(C(=O)O)c2ccccc2C(=O)N(Cc2ccc(OC(F)(F)F)cc2)[C@H]1c1ccc(CO)cc1	0.0104
C=C(COC)C(=O)CC[C@H](OC(=O)c1cccnc1)c1ccc(CO)o1	0.905
COCCOC(=O)N1C(=O)[C@@]2(c3cc(C#CCC(C(=O)OC)C(=O)OC)ccc31)[C@H](C(=O)NC[C@H](O)c1ccccc1)[C@H]1C(=O)O[C@H](c3ccccc3)[C@H](c3ccccc3)N1[C@@H]2c1ccc(O)cc1	0.923
Cc1cccc([C@H]2C[C@H]3C(Br)=C[C@@H]2C(=O)[C@]32CO2)c1	-0.711
C=CCC(OC(C)=O)[C@@H]1[C@@H](N(Cc2ccc(-c3cccc(C(F)(F)F)c3)o2)C(=O)c2cccc3ccccc23)c2cc(OCCCO)ccc2N1C(=O)Cc1ccc(OC)cc1 (stereo not given in full)	0.0525
CC(C)C[C@@H]1NC(=O)[C@@]23C(=O)N[C@@H](Cc4ccccc4)C2[C@H](C)[C@@]2(C)O[C@H]2C3/C=C/C/C=C\CNC(=O)[C@@H](C)NC1=O (stereo not given in full)	-0.052
CCOC(=O)C1=CCN(S(=O)(=O)c2ccc(C)cc2)C1c1ccccc1 (stereo not given)	1.19
COCCOC(=O)N1C(=O)[C@@]2(c3ccccc31)[C@H](c1ccccc1OCCO)N1[C@H](c3ccccc3)[C@H](c3ccccc3)OC(=O)[C@H]1[C@@H]2C(N)=O	1.2
C=C(COC)C(=O)CC[C@@H](OC(=O)c1cccnc1)c1ccccc1OCCO	0.694
